Laboratory results as given in PubChem BioAssay (NCATS).
Results filed as inconclusive are left out. Unless noted, calls follow the shape of the dose curve; as a rule, active = well fitted curve in either direction with a large enough effect (not every such curve was filed as active); inconclusive = small, poorly fitted or top-dose-only effect, or another doubt; inactive = flat fitted curve, though single readings scatter.

What was measured:
[1] = AP1 Signaling Pathway (AID 357); conditions: ME-180 AP-1-bla reporter, EGF-induced, beta-lactamase ratio, 5 h; at 17.2 µM (top of the series) unless noted;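 also: ME-180 reporter cells stimulated with EGF at its EC50 level; % is scaled to controls: 0 for no effect and ±100 for the full control effect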
Summary of the method: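 Read-out was the 460nm/530nm emission ratio (excitation 405nm) after CCF4 loading for 2.5 hours at room temperature. Cells carried an AP-1-driven beta-lactamase reporter, were stimulated with EC50 EGF plus compound for 5 hours, and AC50 values came from titrations.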

[2] = NFAT Signaling Pathway (AID 444); conditions: Jurkat NFAT-bla M1, carbachol, beta-lactamase ratio, 5 h; at 17.2 µM (top of the series) unless noted;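 also: carbachol stimulus at about its EC50 of 1 µM final; % is scaled to controls: 0 for no effect and ±100 for the full control effect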
Summary of the method: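 Jurkat cells with NFAT-driven β-lactamase reporter and co-expressed M1 receptor, stimulated with carbachol (final 1 uM, ~EC50), compound titration, 5 h at 37 °C. CCF4 loaded 1 h at RT; 460/530 nm ratio gave %activity and AC50.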

[3] = Stat Signaling Pathway (AID 446); conditions: ME-180 (cervical carcinoma) SIE beta-lactamase reporter, IL-6 stimulated, 5 h; at 17.2 µM (top of the series) unless noted;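 also: ME-180 cervical cancer cells given 40 pM IL-6 alongside compound; SIE-controlled beta-lactamase reporter measured as 460/530 nm FRET emission ratio; % is scaled to controls: 0 for no effect and ±100 for the full control effect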
Summary of the method: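 Overnight-plated ME-180 cells bearing a STAT Inducible Element beta-lactamase reporter; 5 h co-exposure to compound and 40 pM IL-6; values normalized to 300 pM IL-6 and 125 nM JAK inhibitor controls.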

[4] = biological target: Glucocorticoid receptor (Homo sapiens) (UniProt P04150); test: GR-GFP Redistribution (AID 450;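 active = compounds whose dose series gives a full or clear partial fitted curve of increased nuclear translocation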; also: potency is read from the fitted curve at half-maximal effect)
Sequence of Glucocorticoid receptor (Homo sapiens) (P04150 whole entry, looked up): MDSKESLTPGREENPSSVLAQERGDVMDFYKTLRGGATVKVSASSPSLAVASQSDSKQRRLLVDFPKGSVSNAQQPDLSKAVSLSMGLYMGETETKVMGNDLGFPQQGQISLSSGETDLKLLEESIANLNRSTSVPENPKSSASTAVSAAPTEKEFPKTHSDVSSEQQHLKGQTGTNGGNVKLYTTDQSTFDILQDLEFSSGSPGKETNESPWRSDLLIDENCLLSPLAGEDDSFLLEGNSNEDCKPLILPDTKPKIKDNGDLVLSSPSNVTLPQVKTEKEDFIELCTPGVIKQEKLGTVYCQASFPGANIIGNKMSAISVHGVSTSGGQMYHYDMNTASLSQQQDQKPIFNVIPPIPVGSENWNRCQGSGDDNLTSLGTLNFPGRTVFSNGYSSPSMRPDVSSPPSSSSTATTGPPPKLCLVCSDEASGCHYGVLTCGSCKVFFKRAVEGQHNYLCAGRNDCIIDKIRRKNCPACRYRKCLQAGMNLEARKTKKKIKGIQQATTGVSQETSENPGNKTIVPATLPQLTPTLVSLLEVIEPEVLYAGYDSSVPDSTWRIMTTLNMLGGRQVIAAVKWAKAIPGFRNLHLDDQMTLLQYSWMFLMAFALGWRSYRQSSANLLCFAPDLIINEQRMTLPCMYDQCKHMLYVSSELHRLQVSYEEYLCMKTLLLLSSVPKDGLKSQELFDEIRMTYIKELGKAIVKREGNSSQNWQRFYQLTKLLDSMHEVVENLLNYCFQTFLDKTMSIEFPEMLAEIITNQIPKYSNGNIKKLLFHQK

CCCCCCOC(=O)CCn1[nH]c(=O)c2ccccc2c1=O
inactive: activity change, negative = inhibition [1] 13% | activity change, negative = inhibition [2] 7.42% | activity, negative = inhibition [3] -5.61% | Potency [4] > 20.6 µM

Cc1occc1C(=O)OCC(=O)Nc1ccc(F)cc1
inactive: activity change, negative = inhibition [1] 17.4% | activity change, negative = inhibition [2] 1.22% | activity, negative = inhibition [3] -3.3% | Potency [4] > 20.6 µM

CCc1[nH]c(=O)c(C#N)c2c1CSC(C)(C)C2
inactive: activity change, negative = inhibition [1] 5.95% | activity change, negative = inhibition [2] 3.33% | activity, negative = inhibition [3] 9.69% | Potency [4] > 20.6 µM

CCc1cc(=O)oc2cc(C)c(CN3CCCC(C)C3)c(O)c12 (stereo not given)
inactive: activity change, negative = inhibition [1] 1.74% | activity change, negative = inhibition [2] -12.2% | activity, negative = inhibition [3] -15.7% | Potency [4] > 20.6 µM

CN(C)C(=O)COn1c(SCC(=O)N(C)C)nc2ccccc2c1=O
inactive: activity change, negative = inhibition [1] 6.36% | activity change, negative = inhibition [2] 14.2% | activity, negative = inhibition [3] 2.27% | Potency [4] > 20.6 µM

O=c1[nH]c(-c2ccccn2)nc2ccccc12
inactive: activity change, negative = inhibition [1] -2.38% | activity change, negative = inhibition [2] -10.6% | activity, negative = inhibition [3] 13.3% | Potency [4] > 20.6 µM

Cc1[nH]nc2cn[nH]c12
inactive: activity change, negative = inhibition [1] -10.4% | activity change, negative = inhibition [2] 6.17% | activity, negative = inhibition [3] 4.46% | Potency [4] > 20.6 µM

CCNc1nc(Oc2ccccc2)nc(OC(C)C(=O)OCC)n1 (stereo not given)
inactive: activity change, negative = inhibition [1] -1.07% | activity change, negative = inhibition [2] 6.54% | activity, negative = inhibition [3] 1.47% | Potency [4] > 20.6 µM

CCN=C1SC(C(=O)Nc2ccc(Cl)c(Cl)c2)CC(=O)N1CC (stereo not given)
inactive: activity change, negative = inhibition [1] -19.4% | activity change, negative = inhibition [2] 10.1% | activity, negative = inhibition [3] 4.81% | Potency [4] > 20.6 µM

CS(=O)(=O)c1ccc2nc(NC(NC(=O)c3ccco3)(C(F)(F)F)C(F)(F)F)sc2c1
inactive: activity change, negative = inhibition [1] -11.7% | activity change, negative = inhibition [2] 21.2% | activity, negative = inhibition [3] -18.9% | Potency [4] > 20.6 µM

Cn1c(=O)[nH]c(=O)c2c1nc(Br)n2CCSc1ncccn1
inactive: activity change, negative = inhibition [1] 5.72% | activity change, negative = inhibition [2] -10.8% | activity, negative = inhibition [3] 4.76% | Potency [4] > 20.6 µM

Cc1ccc2cc(CN(C(=O)c3ccco3)c3ccccc3)c(=O)[nH]c2c1
inactive: activity change, negative = inhibition [1] -24.5% | activity change, negative = inhibition [2] 2.15% | activity, negative = inhibition [3] -2.89% | Potency [4] > 20.6 µM

CCOC(=O)c1ccc(NCC(O)COc2ccccc2)cc1 (stereo not given)
inactive: activity change, negative = inhibition [1] -4.75% | activity change, negative = inhibition [2] -1.02% | activity, negative = inhibition [3] -4.83% | Potency [4] > 20.6 µM

Cc1cc(=O)oc(C)c1C(=O)Nc1ccc2nsnc2c1
inactive: activity change, negative = inhibition [1] 6.72% | activity change, negative = inhibition [2] -6.31% | activity, negative = inhibition [3] 8.13% | Potency [4] > 20.6 µM

COC(=O)C(NC(=O)c1ccco1)(Nc1ccc(Br)cn1)C(F)(F)F (stereo not given)
inactive: activity change, negative = inhibition [1] -10.6% | activity change, negative = inhibition [2] -10.8% | activity, negative = inhibition [3] -13% | Potency [4] > 20.6 µM

COc1ccccc1C1/C(=C(/O)c2cnn(-c3ccccc3)c2C)C(=O)C(=O)N1CCN(C)C (stereo not given)
inactive: activity change, negative = inhibition [1] -7.05% | activity change, negative = inhibition [2] 1.4% | activity, negative = inhibition [3] 2.75% | Potency [4] > 20.6 µM

Cc1cc(C)nc(CC(N)=O)n1
inactive: activity change, negative = inhibition [1] 0.0367% | activity change, negative = inhibition [2] 4.47% | activity, negative = inhibition [3] -0.0254% | Potency [4] > 20.6 µM

O=C(O)C1CSC(CCc2ccccc2)N1 (stereo not given)
inactive: activity change, negative = inhibition [1] 19.9% | activity change, negative = inhibition [2] -1.74% | activity, negative = inhibition [3] 27% | Potency [4] > 20.6 µM

c1ccc(-n2ncc3c(NCC4CCCO4)ncnc32)cc1 (stereo not given)
inactive: activity change, negative = inhibition [1] -4.47% | activity change, negative = inhibition [2] -15.8% | activity, negative = inhibition [3] 2.07% | Potency [4] > 20.6 µM

CC(=O)Nc1cccc(NC(=O)CSc2nc(C)c(C)c(C)c2C#N)c1
inactive: activity change, negative = inhibition [1] -13.8% | activity change, negative = inhibition [2] 8.76% | activity, negative = inhibition [3] -4.2% | Potency [4] > 20.6 µM

C[N+]1(CCNC(=O)/C=N/O)CCCCC1
inactive: activity change, negative = inhibition [1] 7.1% | activity change, negative = inhibition [2] -12.9% | activity, negative = inhibition [3] 5.42% | Potency [4] > 20.6 µM

Cc1cc(C)n2c3c(c(C#N)c2n1)CC(C)(C)OC3
inactive: activity change, negative = inhibition [1] 5.4% | activity change, negative = inhibition [2] -2.38% | activity, negative = inhibition [3] -0.114% | Potency [4] > 20.6 µM

c1ccc(-c2nnc3sc(Cc4cccs4)nn23)cc1
inactive: activity change, negative = inhibition [1] -13.7% | activity change, negative = inhibition [2] -18.2% | activity, negative = inhibition [3] 16.7% | Potency [4] > 20.6 µM

CCn1c(SCC(=O)Nc2ccccc2C(=O)OC)nnc1-c1ccc(N)cc1
inactive: activity change, negative = inhibition [1] -23.2% | activity change, negative = inhibition [2] -3.89% | activity, negative = inhibition [3] 0.432% | Potency [4] > 20.6 µM

Cc1nc(-c2c(-c3ccc(O)cc3O)noc2C(F)(F)F)cs1
inactive: activity change, negative = inhibition [1] -11.8% | activity change, negative = inhibition [2] -22% | activity, negative = inhibition [3] -18.8% | Potency [4] > 20.6 µM
